Source: PubChem BioAssay (National Center for Advancing Translational Sciences (NCATS))
This is a sample that favours compounds with a hit; in the whole collection about 10% have one here.
JMJD2A Tudor: inhibitors of human JMJD2A Tudor domain. AlphaScreen JMJD2A-Tudor / H3K4me3 peptide binding. Potency, µM (highest dose often 114 µM), inactives show at the highest dose activity change, negative = inhibition, hits mostly inhibitors. actives 4.4% (n = 390,000). AID 504339; note: potency is the fitted concentration of half-maximal effect; % is set by controls: 0 for no effect and ±100 for the full control effect; nearly all actives have a fitted effect of over 50% in size
BAZ2B inh: inhibitors of human BAZ2B bromodomain | Q9UIF8 | AlphaScreen BAZ2B-H3K14Ac peptide displacement | Potency, µM (highest dose often 114 µM), for inactives: at the highest dose activity change, negative = inhibition, usual class: inhibitors | actives 4.4% (n = 360,000); note: potency is the fitted concentration of half-maximal effect; % is set by controls: 0 for no effect and ±100 for the full control effect; nearly all actives have a fitted effect of over 60% in size
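BAZ2B 50 nM plus b-H3(5-23)K14Ac 50 nM, PBS pH 7.4/0.01% Tween-20, 30 min RT; compound added (max 110 uM), 30 min RT; streptavidin donor/Ni-chelate acceptor beads 10 ug/mL final, 20 min dark; AlphaScreen read.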
HP1b chromo inh: inhibitors of HP1-beta chromodomain binding to methylated histone tails | AID 540317 | AlphaScreen HP1-beta / biotin-H3K9me3 peptide binding | actives 0.56% (n = 390,000) | Potency, µM (highest dose often 114 µM), without a hit: at the highest dose activity change, negative = inhibition, usual class: inhibitors; note: potency is the fitted concentration of half-maximal effect; nearly all actives have a fitted effect of over 70% in size
Target sequence (P83916 whole entry, looked up): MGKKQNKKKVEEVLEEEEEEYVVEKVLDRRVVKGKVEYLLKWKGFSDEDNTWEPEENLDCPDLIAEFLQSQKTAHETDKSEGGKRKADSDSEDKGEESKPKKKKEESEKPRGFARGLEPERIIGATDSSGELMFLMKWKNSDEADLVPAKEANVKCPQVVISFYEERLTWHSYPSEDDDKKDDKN
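AlphaScreen: HP1-beta (50 nM) preformed 30 min with biotin-H3(1-18)K9me3 peptide (50 nM) in PBS pH 7.4, 0.01% Tween-20. Compound added for 30 min at RT, then streptavidin donor/nickel chelate acceptor beads (10 ug/mL) for 30 min.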
CtBP-E1A blk: CtBP/E1A binding inhibition; AlphaScreen GST-E1A/His-CtBP binding, 1536-well; active compounds read low; activity change, % (no concentration beside the values); actives 0.49% (n = 340,000); AID 651724; in the data active = activity change below about -65%; inconclusive = mostly about -30% to -63%; note: % is set by controls: 0 for no effect and ±100 for the full control effect
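Homogeneous bead-based format: GST-tagged E1A captured on glutathione donor beads, His-tagged CtBP on nickel acceptor beads; compounds precede bead addition by 2 h at 37 °C.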
G9a block: inhibitors of human histone lysine methyltransferase G9a | Q96KQ7 | G9a H3K9 monomethylation, AlphaScreen, 2 h | Potency, µM (highest dose often 102 µM), without a hit: at the top dose activity, negative = inhibition, actives largely listed as inhibitors | actives 8.8% (n = 350,000) | AID 504332; note: potency is the fitted concentration of half-maximal effect; % is set by controls: 0 for no effect and ±100 for the full control effect; nearly all actives have a fitted effect of over 75% in size
Target sequence (Q96KQ7 913-1193 limits assumed): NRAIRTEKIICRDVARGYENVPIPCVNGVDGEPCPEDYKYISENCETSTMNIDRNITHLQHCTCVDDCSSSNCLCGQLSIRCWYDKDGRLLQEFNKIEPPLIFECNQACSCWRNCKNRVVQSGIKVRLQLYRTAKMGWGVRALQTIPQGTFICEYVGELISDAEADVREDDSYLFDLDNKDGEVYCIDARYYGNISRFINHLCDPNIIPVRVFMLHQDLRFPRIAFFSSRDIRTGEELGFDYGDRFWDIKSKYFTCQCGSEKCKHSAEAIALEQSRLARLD
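Signal arises when biotinylated H3K9 peptide, once monomethylated, bridges streptavidin donor and antibody-captured acceptor beads. Enzyme at 20 nM was preincubated 15 min with test compounds; peptide 500 nM and SAM 20 uM then reacted for 2 h.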
Six1-Eya2 blk: Six1/Eya2 interaction inhibition; Q15475+O00167; AlphaScreen GST-Six1/His-Eya2 binding, biochemical; active compounds read low; AID 651725; actives 0.56% (n = 360,000); activity change, % (no concentration beside the values); in the data active = activity change below about -65%; inconclusive = mostly about -30% to -63%; note: % is set by controls: 0 for no effect and ±100 for the full control effect
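Compounds are tested against tagged Six1 and Eya2 proteins bridged by glutathione donor and nickel acceptor beads; after a one-hour incubation at 37 °C without light, AlphaScreen emission is recorded.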
* = called active by the depositor; ? = inconclusive; nt = no result shown; [ ] = dose if it differs, or a comment. Unless noted, calls come from the whole dose curve; as a rule, active = well fitted inhibition curve with a large enough effect; inconclusive = small, poorly fitted or top-dose-only effect; inactive = no such curve, though single readings can be large or run the other way.

SMILES | JMJD2A Tudor | BAZ2B inh | HP1b chromo inh | CtBP-E1A blk | G9a block | Six1-Eya2 blk
COC(=O)c1cc(CNC(=O)C2CC(=O)N(c3ccc4c(c3)OCCO4)C2)ccc1OC (stereo not given) | 2% | nt | 27% | -3 | nt | 0
CC1=C(c2ccccc2)[N+](=O)C2(CCCCC2)N1[O-] | -14% | -13% | 3% | 4 | 50µM* | 14
CCN1C(=O)/C(=C2/C=CC=CN2C)OC1=S | -18% | -2% | -6% | 0 | 45µM* | -3
CCSc1n[nH]c(=S)s1 | 20µM* | ? | ? | -1 | 1.4µM* | 8
CC(C)c1nnc(NC(=O)CCS(=O)(=O)Cc2ccccc2)s1 | 1% | 0% | -16% | 0 | 28µM* | -1
COC(=O)CCC(=O)NC(=S)Nc1ccc(S(=O)(=O)Nc2cc(OC)nc(OC)n2)cc1 | -6% | -19% | 29% | 0 | 50µM* | -1
CC(C)C1=Nc2cccc3cccc(c23)N1 | -16%[57.1 µM] | ? | -7% | -7 | 28µM* | -2
CCN(CC)CCN1C(=O)C(=O)/C(=C(/O)c2c(C)[nH]c(C(=O)OC)c2C)C1c1ccc(C)o1 (stereo not given) | -9% | ? | -3% | 5 | 35µM* | 7
COc1ccc(-c2ccc3c(N)c(C(=O)NC(C)C)sc3n2)cc1OC | 23% | -1% | 76% | -23 | -44% | -15
COc1cc(/C=N/NC(=Nc2ccc(C)cc2)c2nc3ccccc3s2)ccc1O | ? | 45µM* | 0% | -8 | 14µM* | -5
Cc1ccc(NC(=O)CNS(=O)(=O)c2ccc(F)cc2)cc1C | -14% | -4% | 47% | nt | 23%[12.7 µM] | 6
CC1=NOC(=O)/C1=C\c1ccc(-c2ccccc2Br)o1 | 20µM* | 25µM* | ? | 0 | 7.1µM* | -18
O=C(Nc1cccc(C(F)(F)F)c1)N1CC2CCCN2c2ccccc21 (stereo not given) | 50µM* | 28µM* | ? | nt | ? | nt
CN(C(=O)COc1ccccc1)c1nnc(C23CC4CC(CC(C4)C2)C3)s1 | -4% | 0% | 31% | 0 | 14µM* | 4
CN1C2CCC1/C(=C\c1ccc(F)cc1)C(=O)/C2=C/c1ccc(F)cc1 | -31% | -34% | 2% | -5 | -3% | 9
COc1ccccc1-n1c(CNC(=O)c2ccc(S(=O)(=O)N3CCCCC3)cc2)n[nH]c1=S | 8.9µM* | -16% | 20% | -6 | 22µM* | 10
Cc1noc(C)c1-c1ccc(C(=O)N2CCN(C)CC2)c2occc12 | nt | nt | nt | 2 | nt | -11
COc1ccc(-c2oc(NC(=O)CCl)c(C#N)c2-c2ccc(OC)cc2)cc1 | ? | 50µM* | -18% | -2 | 50µM* | -8
CCC(C)N1CCC2(CC1)N=c1c(c3c4c5c(C)c(O)c3c(O)c1=NC(=O)C(C)=CC=C[C@H](C)[C@H](O)[C@@H](C)[C@@H](O)[C@@H](C)[C@H](OC(C)=O)[C@H](C)[C@@H](OC)C=CO[C@@](C)(O5)C4=O)N2 (stereo not given in full) | ? | 50µM* | -24% | -20 | ? | ?
COc1ccc(OC)c(CNc2ccc(F)c(Cl)c2)c1 | ? | ? | -4% | -2 | 50µM* | -12
COc1cc(Nc2nc(-c3ccccc3)c3cc(C)ccc3n2)cc(OC)c1OC | ? | ? | -23% | ? | 40µM* | ?
O=C(N/N=C/c1ccc(O)cc1O)c1ccc(CN2C(=O)c3cccc4cccc2c34)cc1 | 4% | -2% | 55% | ? | 79µM* | ?
CCOc1ccccc1C(=O)OCC(=O)Nc1ccc(N2CCCCC2)cc1 | -50%[57.1 µM] | 4% | ? | ? | ? | ?
O=C(CSc1ccccc1C(=O)O)NCc1ccccc1 | -8% | -9% | 17% | 4 | -45% | 15
COc1cccc(-c2nnc(NC(=O)c3ccc4ncsc4c3)o2)c1 | -20% | 79µM* | 25% | -16 | ? | -30
SMILES | JMJD2A Tudor | BAZ2B inh | HP1b chromo inh | CtBP-E1A blk | G9a block | Six1-Eya2 blk
O=C(c1cccs1)N1CCCc2cc(NS(=O)(=O)c3ccc(F)cc3F)ccc21 | -19% | -23% | 15% | nt | 11%[59 µM] | nt
CC(=O)N1CC[n+]2c(-c3ccc(Cl)cc3Cl)csc21 | -32% | ? | 28% | 4 | 13µM* | -1
O=C(c1ccccc1)c1c[nH]c(C(=O)NNc2ccccc2)c1 | -9%[11.4 µM] | -21% | 25% | nt | 10µM* | -6
Cn1ncc(N=Cc2c(O)ccc3ccccc23)c1C(=O)Nc1cccc(Cl)c1 | ? | 50µM* | -8% | -2 | 7.9µM* | -1
CCCn1c(N2CCN(C(=O)N3CCCCC3)CC2)nc2ccccc21 | -12% | ? | 15% | 0 | 50µM* | 7
CCN(CC(=O)Nc1ccc(NC(C)=O)cc1)C(=O)c1ccccc1SCc1c(C)noc1C | -32% | 56µM* | 2% | 4 | 40µM* | -6
CC1(C(=O)O)CCC(C(=O)NNC(=O)c2ccccc2Cl)C1(C)C (stereo not given) | -12% | nt | 9% | -65* | nt | 0
Cn1nc(C(=O)NCc2ccccc2)c2ccccc2c1=O | -7% | -29% | 41% | -2 | -30%[12.7 µM] | 0
Cc1ccc(-c2nnc3ccccc3c2C(=O)Nc2cccc(Cl)c2)cc1 | -3% | 5% | 23% | nt | 5%[59 µM] | nt
CCC(=O)N1CCc2cc(S(=O)(=O)NC(C(=O)NCCc3ccccc3)C(C)C)ccc21 (stereo not given) | -13% | nt | 8% | nt | -3%[59 µM] | nt
Cc1ccc(/C=C2\SC(N3CCN(C(c4ccccc4)c4ccccc4)CC3)=NC2=O)o1 | ? | ? | -20% | 7 | 4.5µM* | -24
COc1ccc(C(=O)/C=C2\C(=O)Nc3ccc(Br)cc32)cc1 | ? | nt | -12% | 5 | nt | -2
Cn1c(SCC(=O)Nc2cccc(F)c2)nc2c(c1=O)SCC2 | -2% | -8% | -2% | -3 | 9% | -12
CCOC(=O)c1ccc2c(c1)[nH]c(=S)n2CC | ? | 3% | 20% | nt | ? | -6
COc1ccc(N2CCN(S(=O)(=O)CCNS(=O)(=O)c3ccccc3)CC2)cc1 | 8% | -3% | 29% | 2 | 14µM* | -1
Cc1nc(C)c(-c2csc(Nc3cccnc3)n2)s1 | ? | ? | 8% | -11 | 0%[12.7 µM] | ?
COc1ccccc1CNC(=O)COC(=O)c1ccc(C)c(S(=O)(=O)N2CCOCC2)c1 | 6% | 1% | 28% | 9 | 4%[0.501 µM] | -2
Cc1cc(O)c(C(=O)Nc2cccc(Cl)c2)c(=O)n1C | 0% | -5% | 41% | nt | 50µM* | 21
